For 20 molecules, outcome and AC50 results are on record in PubChem BioAssay (EPA / NIEHS).

The structures appear in SMILES notation. Results filed as inconclusive are left out. The source made the active and inactive calls. How the source made its calls: active means hit-call score of the fitted dose curve at least 0.9, where 1 is the maximum; inconclusive means response in the unintended direction; inactive means score below 0.9.

Assay [1] can be described thus: TOX21_p53_BLA_p2_viability: Viability Assessment in the Tox21 HCT-116 p53 Agonism Beta-lactamase Assay, Phase 2 (AID 2283591).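 Further: compound exposure lasted 16 h at 37 °C; actives lower the ATP signal meaning cytotoxicity.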 The essentials:
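HCT-116 p53-bla cells (4000/well) rested 5 h at 37C, then received compounds in DMSO (217-fold dilution) for 16 h at 37C, 5% CO2. After the CCF4 read, CellTiter-Glo was added; ATP luminescence was read after 30 min at room temperature.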

The target of assay [2] is Cellular tumor antigen p53 (Homo sapiens) (UniProt P04637). The experiment in a line: TOX21_p53_BLA_p2_ratio: Tox21 HCT-116 p53 Agonism Beta-lactamase Assay, Ratio, Phase 2 (AID 2283592). The essentials:
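Plated HCT116 p53-bla cells (4000/well) received compound after 5 h, then 16 h at 37C/5% CO2. CCF4-AM added, 2 h RT. Ratio of 460 to 530 nm emission taken as the p53 reporter signal.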

Assay [3] in a line: TOX21_p53_BLA_p3_viability: Viability Assessment in the Tox21 HCT-116 p53 Agonism Beta-lactamase Assay, Phase 3 (AID 2283593).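 Further: cells exposed to compound for 16 h before reading.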 The essentials:
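HCT-116 cells (4000/well) rested 5 h at 37C, then got DMSO compounds by pin tool (217-fold dilution) for 16 h at 37C, 5% CO2. After the bla read, CellTiter-Glo was added and luminescence read at 30 min, room temperature.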

In assay [4] the target is Cellular tumor antigen p53 (Homo sapiens) (UniProt P04637). Nature of the assay: TOX21_p53_BLA_p3_ratio: Tox21 HCT-116 p53 Agonism Beta-lactamase Assay, Ratio, Phase 3 (AID 2283596). The essentials:
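Cells were seeded at 4000/well, rested 5 h at 37C, then dosed with DMSO compound solutions (217-fold dilution) for 16 h. CCF4-AM substrate was loaded for 2 h at room temperature, and the 460/530 nm emission ratio was fitted for gain of signal versus DMSO.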

Assay [5] can be described thus: TOX21_p53_BLA_p4_viability: Viability Assessment in the Tox21 HCT-116 p53 Agonism Beta-lactamase Assay, Phase 4 (AID 2283597).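 Further: hits lower the luminescence signal meaning cytotoxicity.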 The essentials: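 Readout: ATP luminescence (CellTiter-Glo), measured 30 min after reagent addition at RT. The reagent followed a 2 h CCF4-AM incubation, and the cells had been exposed to compound for 16 h at 37C.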
In assay [6] the target is Cellular tumor antigen p53 (Homo sapiens) (UniProt P04637). Nature of the assay: TOX21_p53_BLA_p5_ratio: Tox21 HCT-116 p53 Agonism Beta-lactamase Assay, Ratio, Phase 5 (AID 2283599). The essentials: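 HCT-116 cells carrying a p53-inducible beta-lactamase reporter were seeded at 4000 cells/well and dosed after 5 h with compound in DMSO (217-fold dilution). After 16 h at 37C, CCF4-AM substrate was added for 2 h, and the 460/530 nm emission ratio was scored as gain-of-signal versus DMSO.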

A short description of assay [7]: TOX21_p53_BLA_p5_viability: Viability Assessment in the Tox21 HCT-116 p53 Agonism Beta-lactamase Assay, Phase 5 (AID 2283600). The essentials: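 Workflow: seed 4000 cells per well, wait 5 h, add compounds (DMSO, 217-fold dilution), incubate 16 h, load CCF4-AM 2 h, add CellTiter-Glo, read luminescence after 30 min.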
The target in assay [8] is Cellular tumor antigen p53 (Homo sapiens) (UniProt P04637). The experiment in a line: TOX21_p53_BLA_p4_ratio: Tox21 HCT-116 p53 Agonism Beta-lactamase Assay, Ratio, Phase 4 (AID 2283601). The essentials:
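HCT116 cells carrying an inducible beta-lactamase reporter were plated at 4000 cells/well, rested 5 h, then exposed to compounds in DMSO (217-fold dilution) for 16 h at 37C. CCF4-AM substrate was loaded 2 h at room temperature; 460/530 nm emission ratio scored gain-of-signal versus DMSO.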

Chain of Cellular tumor antigen p53 (Homo sapiens) (P04637 whole entry, looked up): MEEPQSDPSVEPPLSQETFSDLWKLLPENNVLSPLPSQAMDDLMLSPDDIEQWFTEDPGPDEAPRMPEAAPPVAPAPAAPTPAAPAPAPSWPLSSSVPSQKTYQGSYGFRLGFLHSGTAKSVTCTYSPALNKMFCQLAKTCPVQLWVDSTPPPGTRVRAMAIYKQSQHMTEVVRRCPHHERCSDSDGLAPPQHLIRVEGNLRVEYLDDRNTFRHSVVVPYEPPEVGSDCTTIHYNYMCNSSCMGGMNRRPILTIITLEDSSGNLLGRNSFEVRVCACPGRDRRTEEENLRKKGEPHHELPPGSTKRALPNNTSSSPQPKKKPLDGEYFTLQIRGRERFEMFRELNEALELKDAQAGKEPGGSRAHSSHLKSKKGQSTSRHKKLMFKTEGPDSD

Consider `CN1CCN(c2cc3c(nn2)Oc2ccccc2N3C)CC1`, for which the outcome in assay [1], in assay [2], in assay [3], in assay [4], in assay [5] and in assay [6] was inactive. The result in assay [7] and in assay [8] was inactive.

In general, AC50 refers to the concentration giving half of the maximal activity seen. On to `CCCCc1oc2ccc(NS(C)(=O)=O)cc2c1C(=O)c1ccc(OCCCN(CCCC)CCCC)cc1`, for which the AC50 in assay [1] was 34.7 µM (active); in assay [3], 34.6 µM (active); in assay [4] it was 43.7 µM (active); in assay [5], 23.7 µM (active); in assay [8] it was 43.1 µM (active). Moreover, the result in assay [2], in assay [6] and in assay [7] was inactive.

As for `O=C(O)c1c(Cl)c(Cl)c(Cl)c(Cl)c1-c1c2cc(I)c(=O)c(I)c-2oc2c(I)c(O)c(I)cc12`, the AC50 was 37.2 µM (active) in assay [1], 13.6 µM (active) in assay [3], 44.1 µM (active) in assay [5] and 43.1 µM (active) in assay [8]. In addition, the result in assay [2], in assay [4], in assay [6] and in assay [7] was inactive.

On to `C=COCC1CCC(CO)CC1` (stereo not given), for which the molecule was called inactive in assay [1], in assay [2], in assay [3], in assay [4], in assay [5] and in assay [6]. Besides, the molecule was classed as inactive in assay [7] and in assay [8].

For the molecule `SC1CCCCC1`, the outcome in assay [1], in assay [2], in assay [3], in assay [4], in assay [5] and in assay [6] was inactive. For the same molecule, the molecule was classed as inactive in assay [7] and in assay [8].

Regarding `CC=C(C(=CC)c1ccc(O)cc1)c1ccc(O)cc1`, the call in assay [1], in assay [2], in assay [3], in assay [5], in assay [6] and in assay [7] was inactive. Further, the AC50 was 4.02 µM (active) in assay [4] and 3.75 µM (active) in assay [8].

For `O=C(NOCC1CC1)c1ccc(F)c(F)c1Nc1ccc(I)cc1Cl`, in assay [1], the call was inactive. Moreover, the AC50 in assay [2] was 7.89 µM (active); in assay [3] it was 23 µM (active); in assay [4], 23.9 µM (active); in assay [5], 23 µM (active); in assay [6], 20.5 µM (active); in assay [7], 19.7 µM (active). For the same molecule, the AC50 in assay [8] was 30.5 µM (active).

For the molecule `COc1c(Br)cc(Br)c(C)c1Br`, the outcome in assay [1], in assay [2], in assay [3], in assay [4], in assay [5] and in assay [6] was inactive. The molecule was called inactive in assay [7] and in assay [8].

As for `CN(C/C=C/c1ccccc1)Cc1cccc2ccccc12`, the outcome in assay [1], in assay [2], in assay [3], in assay [4], in assay [5] and in assay [6] was inactive. For the same molecule, the molecule was classed as inactive in assay [7] and in assay [8].

As for `CCOc1cc(-c2nccc3cc(OC)c(OC)cc23)cc(OCC)c1OCC`, the molecule was called inactive in assay [1], in assay [2], in assay [3], in assay [4], in assay [5] and in assay [6]. For the same molecule, the molecule was called inactive in assay [7] and in assay [8].

On to `CO[C@H]1/C=C/O[C@@]2(C)Oc3c(C)c(O)c4c(O)c(cc(O)c4c3C2=O)NC(=O)/C(C)=C\C=C\[C@H](C)[C@H](O)[C@@H](C)[C@@H](O)[C@@H](C)[C@H](OC(C)=O)[C@@H]1C`, for which the molecule was classed as inactive in assay [1], in assay [2], in assay [3], in assay [4], in assay [5] and in assay [6]. For the same molecule, the outcome in assay [7] and in assay [8] was inactive.

For the molecule `COc1cc(C(=O)NS(=O)(=O)c2ccccc2C)ccc1Cc1cn(C)c2ccc(NC(=O)OC3CCCC3)cc12`, the AC50 was 14.2 µM (active) in assay [1]; 7.01 µM (active) in assay [2]; 7.45 µM (active) in assay [3]; 8.2 µM (active) in assay [4]; 8.18 µM (active) in assay [5]; 12.9 µM (active) in assay [6]. Also, the results for the AC50 in assay [7] and in assay [8] were 10.1 µM (active) and 9.98 µM (active), respectively.

Regarding `Cc1ccc(S(=O)(=O)NC(=O)NN2CC3CCCC3C2)cc1` (stereo not given), the result in assay [1], in assay [2], in assay [3], in assay [4], in assay [5] and in assay [6] was inactive. In addition, the result in assay [7] and in assay [8] was inactive.

Consider `O=C(CS)Nc1ccccc1`, for which the molecule was classed as inactive in assay [1], in assay [2], in assay [3], in assay [4], in assay [5] and in assay [6]. Moreover, the molecule was classed as inactive in assay [7] and in assay [8].

As for `O=C(c1ccc(O)cc1)c1ccc(O)c(O)c1O`, the molecule was called inactive in assay [1], in assay [2], in assay [3], in assay [4], in assay [5] and in assay [6]. The call in assay [7] and in assay [8] was inactive.

As for `COCC(=O)O[C@]1(CCN(C)CCCc2nc3ccccc3[nH]2)CCc2cc(F)ccc2[C@@H]1C(C)C`, the AC50 in assay [1] is 13.1 µM (active); in assay [2] it was 22.4 µM (active); in assay [3], 10.9 µM (active); in assay [4], 19.6 µM (active); in assay [5] it was 9.78 µM (active); in assay [6] it was 25.4 µM (active). Moreover, the AC50 was 15.8 µM (active) in assay [7] and 21.6 µM (active) in assay [8].

For `Cc1cc(-c2ccc(N=Nc3cc(S(=O)(=O)O)c4ccccc4c3N)c(C)c2)ccc1N=Nc1cc(S(=O)(=O)O)c2ccccc2c1N`, the call in assay [1], in assay [3], in assay [5], in assay [6], in assay [7] and in assay [8] was inactive. Also, the AC50 in assay [2] is 6.5 µM (active); in assay [4] it was 12.6 µM (active).

Consider `NCCCC[C@H](NC(=O)[C@@H]1CCCN1C(=O)[C@@H]1CSSC[C@H](N)C(=O)N[C@@H](Cc2ccc(O)cc2)C(=O)N[C@@H](Cc2ccccc2)C(=O)N[C@@H](CCC(N)=O)C(=O)N[C@@H](CC(N)=O)C(=O)N1)C(=O)NCC(N)=O`, for which the result in assay [1], in assay [2], in assay [3], in assay [4], in assay [5] and in assay [6] was inactive. The result in assay [7] and in assay [8] was inactive.

Turning to `CC(=O)OC(OC(C)=O)c1ccc([N+](=O)[O-])o1`, the AC50 in assay [1] is 74.3 µM (active); in assay [3] it was 74.1 µM (active); in assay [5], 74.8 µM (active); in assay [7], 88 µM (active). For the same molecule, the outcome in assay [2], in assay [4], in assay [6] and in assay [8] was inactive.

As to `CN(C)[C@@H]1C(=O)C(C(=O)NCN2CCCC2)=C(O)[C@@]2(O)C(=O)C3=C(O)c4c(O)cccc4[C@@](C)(O)C3C[C@@H]12` (stereo not given in full), the outcome in assay [1], in assay [2], in assay [3], in assay [4], in assay [5] and in assay [6] was inactive. Moreover, the result in assay [7] and in assay [8] was inactive.
